Our source for the z-score and composite z-score values is PubChem BioAssay.

The structures appear in SMILES notation. Calls of active or inactive are those of the source.

Assay [1] can be described thus: E. coli DRC41 culture turbidity changes, primary screen, E. coli filamentation inducer project, strain DRC41, OD650, 48 h (AID 1152).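 Also: E. coli MC1000 strain DRC41 lacking acrAB efflux pump and sulA.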 The note with it: E. coli DRC41 (acrAB sulA), higher = more signal, called active from +8 up or from −8 down.
The nature of assay [2]: small-molecule binders of probe aLefty1, primary screen, biochemical, small-molecule microarray, 635/667 nm fluorescence (AID 1153).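 Also: score merges spot fluorescence with signal-to-noise ratio from the scanned slide images.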 The note with it: higher = more signal.
Assay [3] is described as follows: PSAC antagonists in infected red cells, primary screen, cell-based, P. falciparum Indochina, OD700, 1 h (AID 1154). The note with it: P. falciparum Indochina infected RBC osmotic lysis, higher = more signal, called active from +8 up or from −8 down.
Assay [4] in a line: PSAC antagonists in infected red cells, primary screen, cell-based, P. falciparum Indochina, OD700, 2 h (AID 1155).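 Also: lysis reports solute entry through the parasite surface anion channel PSAC; channel blockers reduce lysis of infected cells.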 The conditions noted are these: P. falciparum Indochina infected erythrocytes, osmotic lysis OD700; higher = more signal, called active from +8 up or from −8 down.
Assay [5] is described as follows: osmotic lysis modulators in infected erythrocytes, primary screen, PSAC antagonist project, cell-based, P. falciparum Indochina, OD700, 3 h (AID 1156). The conditions noted are these: higher = more signal, called active from +8 up or from −8 down.
Assay [6] is described as follows: PSAC antagonists in infected red cells, primary screen, cell-based, P. falciparum Indochina, OD700, 18 h (AID 1157). The conditions noted are these: P. falciparum Indochina infected erythrocytes, osmotic lysis OD700, 18 h; higher = more signal, called active from +8 up or from −8 down.
A short description of assay [7]: modulators of S6 phosphorylation in cells, primary screen, cell-based, A549, cytoblot, luminescence, serum-stimulated (AID 1158).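 Also: serum-stimulated A549 lung adenocarcinoma cells; signal is phosphorylated S6 detected by cytoblot immunostaining with HRP secondary.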 The note with it: A549 phospho-S6 cytoblot, 5 h, higher = more signal.
Assay [8] deals with NADPH oxidase 2 (Homo sapiens) (UniProt P04839). Description: NOX2-dependent H2O2 signal modulators, primary screen, NOX inhibitor project, cell-based, HEK293-NOX2, PMA-stimulated, Amplex Red fluorescence (AID 1159). Also: test concentration not given here. The note with it: 45 min, higher = more signal, called active from +8 up or from −8 down.
NADPH oxidase 2 (Homo sapiens), sequence (P04839 whole entry, looked up): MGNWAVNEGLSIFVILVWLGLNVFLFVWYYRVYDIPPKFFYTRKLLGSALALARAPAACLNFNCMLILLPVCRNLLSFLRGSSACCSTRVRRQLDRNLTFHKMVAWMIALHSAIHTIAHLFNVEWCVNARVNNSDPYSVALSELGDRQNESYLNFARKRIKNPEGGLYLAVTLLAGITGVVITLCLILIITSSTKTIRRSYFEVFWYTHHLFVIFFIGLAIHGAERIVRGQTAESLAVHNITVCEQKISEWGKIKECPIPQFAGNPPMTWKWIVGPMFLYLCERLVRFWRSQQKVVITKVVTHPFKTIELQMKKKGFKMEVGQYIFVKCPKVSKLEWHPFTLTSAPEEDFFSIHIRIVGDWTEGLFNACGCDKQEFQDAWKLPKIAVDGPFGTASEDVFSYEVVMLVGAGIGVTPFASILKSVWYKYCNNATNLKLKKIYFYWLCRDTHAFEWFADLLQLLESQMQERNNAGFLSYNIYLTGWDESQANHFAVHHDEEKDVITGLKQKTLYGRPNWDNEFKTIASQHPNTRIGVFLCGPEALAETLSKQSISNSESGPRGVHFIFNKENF
In assay [9] the target is NADPH oxidase 4 (Homo sapiens) (UniProt Q9NPH5). The assay can be described thus: NOX4-dependent H2O2 signal modulators, primary screen, NOX inhibitor project, cell-based, HEK293-NOX4, tetracycline-induced, Amplex Red fluorescence (AID 1160). The conditions noted are these: 45 min, higher = more signal, called active from +8 up or from −8 down.
NADPH oxidase 4 (Homo sapiens), sequence (Q9NPH5 whole entry, looked up): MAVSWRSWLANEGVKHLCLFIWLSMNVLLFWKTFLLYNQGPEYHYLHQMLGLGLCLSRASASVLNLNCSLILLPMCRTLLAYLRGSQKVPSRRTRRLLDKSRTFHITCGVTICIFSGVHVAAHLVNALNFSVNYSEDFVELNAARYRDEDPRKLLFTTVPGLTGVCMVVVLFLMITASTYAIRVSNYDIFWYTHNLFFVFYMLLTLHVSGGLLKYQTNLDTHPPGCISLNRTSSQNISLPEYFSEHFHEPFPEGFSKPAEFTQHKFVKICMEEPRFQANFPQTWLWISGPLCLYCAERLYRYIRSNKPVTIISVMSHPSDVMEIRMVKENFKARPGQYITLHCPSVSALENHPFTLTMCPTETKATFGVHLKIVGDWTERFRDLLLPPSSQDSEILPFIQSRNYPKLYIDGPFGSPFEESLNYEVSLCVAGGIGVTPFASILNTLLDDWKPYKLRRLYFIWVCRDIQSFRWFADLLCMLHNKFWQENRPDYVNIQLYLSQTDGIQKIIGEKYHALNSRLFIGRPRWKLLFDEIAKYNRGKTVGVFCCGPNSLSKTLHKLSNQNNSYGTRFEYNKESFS
The target in assay [10] is NADPH oxidase 5 (Homo sapiens) (UniProt Q96PH1). Description: NOX5-dependent H2O2 signal modulators, primary screen, NOX inhibitor project, cell-based, HEK293-NOX5, Amplex Red fluorescence (AID 1161). The note with it: HEK293-NOX5, ionomycin, 45 min, higher = more signal.
NADPH oxidase 5 (Homo sapiens), sequence (Q96PH1 whole entry, looked up): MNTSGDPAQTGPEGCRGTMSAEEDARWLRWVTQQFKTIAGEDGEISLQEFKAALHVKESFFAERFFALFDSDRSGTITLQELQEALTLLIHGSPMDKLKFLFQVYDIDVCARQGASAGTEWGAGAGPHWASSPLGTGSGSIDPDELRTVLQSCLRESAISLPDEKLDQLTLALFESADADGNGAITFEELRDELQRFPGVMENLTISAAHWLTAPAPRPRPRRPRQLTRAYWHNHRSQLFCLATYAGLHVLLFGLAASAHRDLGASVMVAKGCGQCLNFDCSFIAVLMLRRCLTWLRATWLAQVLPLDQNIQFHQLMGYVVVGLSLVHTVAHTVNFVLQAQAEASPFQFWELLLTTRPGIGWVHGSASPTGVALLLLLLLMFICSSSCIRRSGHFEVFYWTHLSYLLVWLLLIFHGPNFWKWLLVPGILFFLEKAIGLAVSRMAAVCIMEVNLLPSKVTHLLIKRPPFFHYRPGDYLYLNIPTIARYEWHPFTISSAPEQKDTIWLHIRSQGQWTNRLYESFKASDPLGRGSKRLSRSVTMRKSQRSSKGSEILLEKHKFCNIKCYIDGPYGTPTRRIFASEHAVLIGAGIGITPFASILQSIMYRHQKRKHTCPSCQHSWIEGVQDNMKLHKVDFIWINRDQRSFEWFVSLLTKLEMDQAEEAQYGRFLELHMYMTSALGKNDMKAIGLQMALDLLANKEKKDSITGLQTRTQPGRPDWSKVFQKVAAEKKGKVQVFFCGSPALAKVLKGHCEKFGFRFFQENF
Assay [11] can be described thus: A549 cell viability effects, profiling panel, calcein-AM fluorescence, 48 h, basal (AID 1162). Also: test concentration not given here. The note with it: higher = more signal.
Assay [12] can be described thus: adipocyte viability effects, profiling panel, cell-based, 3T3-L1 adipocytes, calcein-AM fluorescence, 48 h, basal (AID 1163). Also: test concentration not given here. The conditions noted are these: 3T3-L1 adipocytes viability, higher = more signal.
The nature of assay [13]: HepG2 cell viability effects, profiling panel, calcein-AM fluorescence, 48 h, basal (AID 1164). Also: test concentration not given here. The conditions noted are these: higher = more signal.
Assay [14] can be described thus: MM1S cell viability effects, profiling panel, calcein-AM fluorescence, 48 h, basal (AID 1165).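 Also: viability of MM1S multiple myeloma cells under basal unstimulated conditions; test concentration not given here.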 The conditions noted are these: higher = more signal.
The nature of assay [15]: basal RPMI8226 viability, no added stimulus, profiling panel, cell-based, calcein-AM fluorescence, 48 h, PK04 Diversity Set (AID 1166).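 Also: cells grown under basal conditions without added stimulus; test concentration not given here.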 The conditions noted are these: RPMI8226 myeloma viability, higher = more signal.
Assay [16] in a line: basal HepG2 mitochondrial membrane potential changes, profiling panel, cell-based, JC-1 fluorescence, 24 h, 100 nL compound (AID 1167). Also: test concentration not given here. The note with it: higher = more signal.
The nature of assay [17]: basal 3T3-L1 adipocyte mitochondrial potential changes, profiling panel, cell-based, JC-1 fluorescence, 3T3-L1 adipocytes, 24 h, 100 nL compound (AID 1168). Also: test concentration not given here. The conditions noted are these: JC-1 mitochondrial fluorescence, higher = more signal, called active from +8 up or from −8 down.
A short description of assay [18]: basal RPMI8226 mitochondrial membrane potential changes, profiling panel, cell-based, JC-1 fluorescence, 24 h, 100 nL compound (AID 1169). Also: test concentration not given here. The note with it: RPMI8226 myeloma, JC-1 mitochondrial potential fluorescence, higher = more signal.
The nature of assay [19]: basal MM1S mitochondrial membrane potential changes, profiling panel, cell-based, JC-1 fluorescence, 24 h, 100 nL compound (AID 1170). Also: test concentration not given here. The conditions noted are these: higher = more signal.
The nature of assay [20]: A549 lung cancer cell viability effects, profiling panel, resazurin fluorescence, 24 h, PK04 Diversity Set (AID 1171). Also: test concentration not given here. The conditions noted are these: higher = more signal, called active from +8 up or from −8 down. (In general: The colour change of resazurin is a common sign of viable cells or microbes.)

As for `CCOC(=O)C1=C[C@@H](C(C)C)N(S(=O)(=O)c2ccc(C)cc2)[C@H]1c1ccc(C(C)C)cc1`, the z-score in [1] was -0.39 (inactive); in assay [3], 0.431 (inactive); in assay [4], 0.749 (inactive); in [5] it was 0.4 (inactive); in [6], 0.367 (inactive); in assay [7] it was -0.234. For the same molecule, the z-score in assay [8] was -0.5 (inactive); in [9], -0.195 (inactive); in [10], -0.151; in [11], 0.012; in assay [12], 0.256; in assay [13], -0.493. Also, the z-score in assay [14] was -0.955; in [15], -2.18; in assay [16] it was 7.47; in assay [17], -0.0264 (inactive); in assay [18], -0.0684; in assay [19], -0.776. Also, the z-score in assay [20] was 3.1 (inactive). In assay [2], this molecule displayed a composite z-score of 0.262.

Turning to `CC(c1ccccc1)C(O)C1C=CC2C(=O)NC(=O)C2N1Nc1ccccn1` (stereo not given), the z-score in assay [1] is -0.671 (inactive); in assay [3], 0.887 (inactive); in assay [4] it was 0.561 (inactive); in [5], -0.255 (inactive); in assay [6] it was 0.801 (inactive); in assay [7], -0.8. The z-score in assay [8] was -0.479 (inactive); in assay [9], -3.8 (inactive); in [10], -1.79; in [11] it was 0.405; in assay [12], -0.309; in [13] it was 0.925. Also, the z-score in assay [14] is -0.275; in assay [15], 0.291; in assay [16] it was 0.0592; in [17] it was -0.739 (inactive); in assay [18] it was 0.568; in assay [19], -0.533. In addition, the z-score in [20] was -0.81 (inactive). Moreover, the composite z-score in [2] came to 0.314.

On to `Cc1cc(C)c(C(O)C2C=CC3C(=O)N(c4ccccc4)C(=O)C3N2Nc2ccc(C#N)cc2)c(C)c1` (stereo not given), for which the z-score in assay [1] is -0.197 (inactive); in [3], 7.4 (inactive); in assay [4], 1.27 (inactive); in assay [5], 0.742 (inactive); in assay [6], 1.27 (inactive); in [7] it was -0.649. The z-score in [8] is 0.0492 (inactive); in assay [9], -2.68 (inactive); in [10], -2.1; in [11], 0.0841; in assay [12], -1.06; in assay [13] it was 1.33. The z-score in assay [14] is -0.448; in assay [15] it was -0.127; in assay [16] it was -1.71; in [17], -1.51 (inactive); in [18], 0.211; in assay [19], -0.308. Moreover, the z-score in assay [20] is 0.0763 (inactive). The composite z-score in assay [2] turned out to be 0.938.

In the case of `COC(=O)C[C@H]1O[C@]2(C(=O)N(Cc3ccccc3)c3ccc(NC(C)=O)cc32)[C@@H](C)[C@@H]1[Si](C)(C)c1ccc(OC)cc1`, the z-score in assay [1] was -0.202 (inactive); in assay [3], 2.19 (inactive); in assay [4] it was 0.984 (inactive); in assay [5] it was 0.659 (inactive); in [6], 0.304 (inactive); in assay [7], 0.186. The z-score in [8] was -0.0156 (inactive); in assay [9], 0.288 (inactive); in [10], 2.89; in assay [11] it was -0.472; in [12], 1.73; in [13] it was 0.425. The z-score in [14] is 0.0926; in assay [15], -2.57; in [16] it was 0.0504; in assay [17] it was 1.73 (inactive); in assay [18], -0.0063; in assay [19] it was 0.402. Further, the z-score in assay [20] was -1.62 (inactive). Also, in assay [2], the composite z-score is -0.179.

In the case of `COCCOC(=O)N1C(=O)[C@@]2(c3cc(C#CCC(C(=O)OC)C(=O)OC)ccc31)[C@H](c1ccccc1OCCO)N1[C@H](c3ccccc3)[C@H](c3ccccc3)OC(=O)[C@H]1[C@@H]2C(=O)N1CCc2cc(OC)c(OC)cc2C1`, the z-score in [1] is 2.09 (inactive); in assay [3], 1.87 (inactive); in assay [4], -0.226 (inactive); in assay [5], -0.23 (inactive); in assay [6] it was -0.466 (inactive); in assay [7], 0.61. Further, the z-score in [8] was 1.26 (inactive); in assay [9], 1.56 (inactive); in assay [10], 0.631; in assay [11], 0.178; in assay [12], 1.76; in assay [13] it was -0.821. Further, the z-score in assay [14] was -0.906; in [15], -0.756; in assay [16], -0.0323; in assay [17] it was 2.21 (inactive); in assay [18] it was -0.833; in assay [19] it was -0.702. Moreover, the z-score in assay [20] is 1.34 (inactive). In assay [2], this molecule had a composite z-score of 0.438.

With `CCOC(=O)C[C@H]1[C@H](OC(=O)c2ccc(C(=O)c3ccccc3)cc2)[C@@H](NC(=O)C2CCCCC2)c2cc(OCCCO)ccc2N1C(=O)c1ccccc1`, the z-score in [1] is -1.01 (inactive); in assay [3], 1.31 (inactive); in [4], -0.889 (inactive); in assay [5] it was -0.562 (inactive); in assay [6], -0.23 (inactive); in assay [7], -0.0118. Besides, the z-score is 0.469 (inactive) in [8]; 1.26 (inactive) in assay [9]; 1.77 in assay [10]; -0.195 in assay [11]; -0.589 in [12]; 0.431 in assay [13]. Besides, the z-score in [14] is -1.21; in assay [15], -0.681; in assay [16] it was 1.4; in assay [17] it was -0.355 (inactive); in assay [18] it was 0.0249; in assay [19] it was -0.0847. In assay [20], the z-score was 0.352 (inactive). This molecule displayed a composite z-score in [2] of 0.315.

As to `Cc1ccc([C@H]2[C@H](C(=O)O)[C@H](Sc3ccccc3)[C@@H](C(C)C)N2S(=O)(=O)c2ccc(C)cc2)cc1`, the z-score in assay [1] is -1.51 (inactive); in assay [3], 1.09 (inactive); in assay [4], 0.456 (inactive); in assay [5] it was -0.922 (inactive); in assay [6], 0.781 (inactive); in [7] it was -0.137. In addition, the z-score is 1.01 (inactive) in assay [8]; 0.349 (inactive) in assay [9]; 1.16 in assay [10]; -0.74 in assay [11]; -0.594 in [12]; -0.447 in [13]. Moreover, the z-score in assay [14] is -0.0237; in [15], -0.802; in [16], -1.63; in [17], 0.327 (inactive); in assay [18] it was -0.199; in [19] it was -0.437. For the same molecule, in assay [20], the z-score was -0.064 (inactive). The same molecule yielded a composite z-score in [2] of -0.0675.

Consider `COc1ccc([Si](C)(C)[C@H]2[C@H](CCn3cc([C@H](O)c4ccccc4)nn3)O[C@@]3(C(=O)N(Cc4cccc(N5CCC5=O)c4)c4ccccc43)[C@@H]2C)cc1`, for which the z-score in assay [1] is 2.02 (inactive); in [3] it was 9.44 (active); in assay [4], 0.475 (inactive); in [5], -0.272 (inactive); in [6] it was -0.87 (inactive); in assay [7] it was 1.77. Besides, the z-score in assay [8] was 0.0292 (inactive); in assay [9], 1.09 (inactive); in assay [10] it was 2.04; in assay [11], 0.692; in [12], 1.3; in assay [13] it was 1.57. In addition, the z-score was 0.739 in [14]; -1.32 in [15]; 0.906 in [16]; -0.336 (inactive) in assay [17]; -1.15 in [18]; -0.948 in assay [19]. In addition, the z-score in assay [20] is -0.323 (inactive). The molecule further yielded a composite z-score in assay [2] of 0.167.
